Nine compounds from PubChem BioAssay (NCI) can be followed below.

About 79,000 compounds went through this panel and 15% of them were active in at least one assay; those are over-represented in the sample as a whole. The source made the active and inactive calls. Cut-off read from the data, not from the text of the source: active = growth inhibition above about 70%; inactive = the rest.

A short description of assay [1]: NCI Yeast Anticancer Drug Screen. Data for the rad50 strain (AID 155).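 Note: 0% = growth of vehicle-only cultures of the same strain.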 The note with it: S. cerevisiae rad50 strain growth inhibition, hits give high values. A digest of the protocol:
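Yeast carrying a defined DNA repair defect were exposed to test compounds, and growth was compared with vehicle-treated controls to give percent inhibition.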

Assay [2] can be described thus: NCI Yeast Anticancer Drug Screen. Data for the mec2-1 strain (AID 157). Conditions: S. cerevisiae mec2-1 strain, hits give high values. Summed up:
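Readout is yeast growth inhibition, normalised to vehicle-treated controls, in the mec2-1 strain exposed to compound.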

Assay [3] in a line: NCI Yeast Anticancer Drug Screen. Data for the sgs1 mgt1 strain (AID 161).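 Note: 0% = growth of cultures given vehicle only.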 Conditions: S. cerevisiae sgs1 mgt1 strain, hits give high values. A digest of the protocol: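 Yeast cells carrying a defined DNA-repair defect were exposed to test compounds. Growth inhibition was measured relative to vehicle-treated controls.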
The nature of assay [4]: NCI Yeast Anticancer Drug Screen. Data for the cln2 rad14 strain (AID 165).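 Note: 0% = growth equal to vehicle treated cultures.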 The note with it: S. cerevisiae cln2 rad14 strain, hits give high values. Summed up:
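Relative to vehicle controls, growth inhibition of compound-treated cln2 rad14 yeast was recorded.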

The nature of assay [5]: NCI Yeast Anticancer Drug Screen. Data for the bub3 strain (AID 167). Conditions: S. cerevisiae bub3 mutant strain, hits give high values. Summed up: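 Compounds were applied to a genetically altered yeast strain carrying a cell-cycle control defect. Growth inhibition was scored against vehicle-treated controls.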
Assay [6] is described as follows: NCI Yeast Anticancer Drug Screen. Data for the mlh1 rad18 strain (AID 175). The note with it: S. cerevisiae mlh1 rad18 strain growth inhibition, hits give high values. A digest of the protocol: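 Test agents were incubated with a yeast strain of defined genotype (DNA damage repair defect). Inhibition of growth was derived by comparison with vehicle-exposed cultures.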

[7] abbreviates: at 5.0 µM (retest, dose inferred, filed as 0.5).
The mark [8] stands for this setting: at 50.0 µM (retest, dose inferred, filed as 5.0).

For `[Cl][Sn]([Cl])([c]1ccccc1)[c]1ccccc1.c1ccncc1.c1ccncc1`, the growth inhibition in assay [1] (setting [7]) was 93% (active); in assay [1] (setting [8]) it was 97% (active); in assay [1] (at 50.0 µM) it was 98% (active); in assay [2] (setting [7]), 61% (inactive); in assay [2] (setting [8]) it was 99% (active); in assay [2] (at 50.0 µM), 99.1% (active). The growth inhibition in assay [3] (setting [7]) was 94% (active); in assay [3] (setting [8]), 99% (active); in assay [3] (at 50.0 µM), 99% (active); in assay [4] (setting [7]) it was 71% (active); in assay [4] (setting [8]), 98% (active); in assay [4] (at 50.0 µM), 98.8% (active). Further, the growth inhibition is 92% (active) in assay [5] (setting [7]); 98% (active) in assay [5] (setting [8]); 97.9% (active) in assay [5] (at 50.0 µM); 95% (active) in assay [6] (setting [7]); 96% (active) in assay [6] (setting [8]); 98.7% (active) in assay [6] (at 50.0 µM).
As for `CC(=O)NC1C(S[As](C)C)OC(COC(C)=O)C(OC(C)=O)C1OC(C)=O` (configuration not stated), the growth inhibition in assay [1] (setting [7]) is 59% (inactive); in assay [1] (setting [8]) it was 98% (active); in assay [1] (at 50.0 µM), 91% (active); in assay [2] (setting [7]) it was 18% (inactive); in assay [2] (setting [8]) it was 95% (active); in assay [2] (at 50.0 µM), 92.4% (active). In addition, the growth inhibition in assay [3] (setting [7]) is 21% (inactive); in assay [3] (setting [8]) it was 54% (inactive); in assay [3] (at 50.0 µM), 88.5% (active); in assay [4] (setting [7]), 12% (inactive); in assay [4] (setting [8]), 73% (active); in assay [4] (at 50.0 µM), 88.7% (active). The growth inhibition is 55% (inactive) in assay [5] (setting [7]); 98% (active) in assay [5] (setting [8]); 86.1% (active) in assay [5] (at 50.0 µM); 44% (inactive) in assay [6] (setting [7]); 98% (active) in assay [6] (setting [8]); 89.5% (active) in assay [6] (at 50.0 µM).
Take `C=Cc1c2ccccc2cc2ccccc12`: the growth inhibition in assay [1] (setting [7]) was 44% (inactive); in assay [1] (setting [8]), 82% (active); in assay [1] (at 50.0 µM) it was 86.2% (active); in assay [2] (setting [7]), 42% (inactive); in assay [2] (setting [8]), 82% (active); in assay [2] (at 50.0 µM), 75.2% (active). In addition, the growth inhibition is 26% (inactive) in assay [3] (setting [7]); 31% (inactive) in assay [3] (setting [8]); 83.3% (active) in assay [3] (at 50.0 µM); 44% (inactive) in assay [4] (setting [7]); 60% (inactive) in assay [4] (setting [8]); 77% (active) in assay [4] (at 50.0 µM). The growth inhibition in assay [5] (setting [7]) was 50% (inactive); in assay [5] (setting [8]), 36% (inactive); in assay [5] (at 50.0 µM) it was 81.2% (active); in assay [6] (setting [7]), 34% (inactive); in assay [6] (setting [8]), 74% (active); in assay [6] (at 50.0 µM) it was 75% (active).
As to `CC(Cc1ccccc1)[N+](=O)[O-]` (configuration not stated), the growth inhibition in assay [1] (setting [7]) is 8% (inactive); in assay [1] (setting [8]) it was 70% (active); in assay [1] (at 50.0 µM), 79% (active); in assay [2] (setting [7]), 0% (inactive); in assay [2] (setting [8]), 6% (inactive); in assay [2] (at 50.0 µM), -12.9% (inactive). The growth inhibition is 2% (inactive) in assay [3] (setting [7]); 7% (inactive) in assay [3] (setting [8]); -8.2% (inactive) in assay [3] (at 50.0 µM); 3% (inactive) in assay [4] (setting [7]); -3% (inactive) in assay [4] (setting [8]); -19.6% (inactive) in assay [4] (at 50.0 µM). Also, the growth inhibition in assay [5] (setting [7]) was 7% (inactive); in assay [5] (setting [8]) it was 27% (inactive); in assay [5] (at 50.0 µM) it was -6.9% (inactive); in assay [6] (setting [7]), -1% (inactive); in assay [6] (setting [8]), 10% (inactive); in assay [6] (at 50.0 µM), 12.1% (inactive).
Consider `N#CC(C#N)=Cc1ccc2c(c1)OC(Cl)O2` (configuration not stated), for which the growth inhibition is 25% (inactive) in assay [1] (setting [7]); 46% (inactive) in assay [1] (setting [8]); 59.6% (inactive) in assay [1] (at 50.0 µM); 26% (inactive) in assay [2] (setting [7]); 27% (inactive) in assay [2] (setting [8]); 49.2% (inactive) in assay [2] (at 50.0 µM). The growth inhibition in assay [3] (setting [7]) was 15% (inactive); in assay [3] (setting [8]), 33% (inactive); in assay [3] (at 50.0 µM), 57.5% (inactive); in assay [4] (setting [7]), 15% (inactive); in assay [4] (setting [8]), 18% (inactive); in assay [4] (at 50.0 µM), 55.5% (inactive). Also, the growth inhibition was -11% (inactive) in assay [5] (setting [7]); 16% (inactive) in assay [5] (setting [8]); 55.9% (inactive) in assay [5] (at 50.0 µM); 35% (inactive) in assay [6] (setting [7]); 35% (inactive) in assay [6] (setting [8]); 66.5% (inactive) in assay [6] (at 50.0 µM).
Regarding `O=c1oc2ccccc2c(O)c1C(c1ccc(OCc2ccccc2)cc1)c1c(O)c2ccccc2oc1=O`, the growth inhibition in assay [1] (setting [7]) is 16% (inactive); in assay [1] (setting [8]), 7% (inactive); in assay [1] (at 50.0 µM), 63.3% (inactive); in assay [2] (setting [7]), 16% (inactive); in assay [2] (setting [8]), 51% (inactive); in assay [2] (at 50.0 µM) it was 86.3% (active). The growth inhibition is -33% (inactive) in assay [3] (setting [7]); 92% (active) in assay [3] (setting [8]); 65.3% (inactive) in assay [3] (at 50.0 µM); -3% (inactive) in assay [4] (setting [7]); 94% (active) in assay [4] (setting [8]); 62.2% (inactive) in assay [4] (at 50.0 µM). The growth inhibition in assay [5] (setting [7]) is 7% (inactive); in assay [5] (setting [8]) it was 95% (active); in assay [5] (at 50.0 µM) it was 60.2% (inactive); in assay [6] (setting [7]), 7% (inactive); in assay [6] (setting [8]) it was 23% (inactive); in assay [6] (at 50.0 µM), 50.9% (inactive).
With `COC1C(C)OC(OC2CC(C)(O)Cc3cc4c(c(O)c32)C(=O)c2c(O)cc3c(c2C4=O)OC2OC3(C)C(O)C(N(C)C)C2O)C(OC)C1(C)OC` (configuration not stated), the growth inhibition was 69% (inactive) in assay [1] (setting [7]); 96% (active) in assay [1] (setting [8]); 89.5% (active) in assay [1] (at 50.0 µM); 75% (active) in assay [2] (setting [7]); 99% (active) in assay [2] (setting [8]); 93% (active) in assay [2] (at 50.0 µM). The growth inhibition in assay [3] (setting [7]) is 76% (active); in assay [3] (setting [8]), 97% (active); in assay [3] (at 50.0 µM), 91% (active); in assay [4] (setting [7]) it was 58% (inactive); in assay [4] (setting [8]), 91% (active); in assay [4] (at 50.0 µM) it was 88% (active). Further, the growth inhibition in assay [5] (setting [7]) was 77% (active); in assay [5] (setting [8]), 94% (active); in assay [5] (at 50.0 µM) it was 91.5% (active); in assay [6] (setting [7]), 83% (active); in assay [6] (setting [8]), 98% (active); in assay [6] (at 50.0 µM) it was 90% (active).
On to `N#Cc1ccc(N=Cc2c([O-])ccc3ccccc23)cc1.[C-]#[O+].[C-]#[O+].[Ir]`, for which the growth inhibition was 8% (inactive) in assay [1] (setting [7]); 8% (inactive) in assay [1] (setting [8]); 82.6% (active) in assay [1] (at 50.0 µM); 1% (inactive) in assay [2] (setting [7]); 1% (inactive) in assay [2] (setting [8]); 59.5% (inactive) in assay [2] (at 50.0 µM). The growth inhibition is 2% (inactive) in assay [3] (setting [7]); 2% (inactive) in assay [3] (setting [8]); 61.8% (inactive) in assay [3] (at 50.0 µM); 0% (inactive) in assay [4] (setting [7]); 0% (inactive) in assay [4] (setting [8]); 50.2% (inactive) in assay [4] (at 50.0 µM). Also, the growth inhibition in assay [5] (setting [7]) was 1% (inactive); in assay [5] (setting [8]) it was 1% (inactive); in assay [5] (at 50.0 µM), 74.7% (active); in assay [6] (setting [7]), 13% (inactive); in assay [6] (setting [8]), 13% (inactive); in assay [6] (at 50.0 µM), 75.8% (active).
Turning to `CC(=O)[O-].CC(=O)[O-].O=C(N/N=C/c1cc(Cl)cc(Cl)c1[OH2+])c1ccncc1.[Mn+2]`, the growth inhibition in assay [1] (setting [7]) is 24% (inactive); in assay [1] (setting [8]), 96% (active); in assay [1] (at 50.0 µM) it was 97.8% (active); in assay [2] (setting [7]) it was 40% (inactive); in assay [2] (setting [8]), 98% (active); in assay [2] (at 50.0 µM), 97.2% (active). Besides, the growth inhibition was 40% (inactive) in assay [3] (setting [7]); 92% (active) in assay [3] (setting [8]); 98% (active) in assay [3] (at 50.0 µM); 1% (inactive) in assay [4] (setting [7]); 95% (active) in assay [4] (setting [8]); 97% (active) in assay [4] (at 50.0 µM). Besides, the growth inhibition in assay [5] (setting [7]) was 11% (inactive); in assay [5] (setting [8]) it was 96% (active); in assay [5] (at 50.0 µM), 97.5% (active); in assay [6] (setting [7]), 3% (inactive); in assay [6] (setting [8]) it was 95% (active); in assay [6] (at 50.0 µM), 98.2% (active).
